Compounds without any hit were thinned out: in the full panel of roughly 83,000, 20% have a hit.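 Step 1: grow cells in 96-well plates. Step 2: add test compound at a single concentration. Step 3: incubate 48 h. Step 4: record percent growth.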 Activity calls are given as the source filed them. Rule for the calls: active = growth percent below 10; inactive = the rest.
Assays:
Experiment in all cases: NCI-60 one-dose screen, 48 h (100 = growth as untreated, 0 = no growth, -100 = all killed)
Details in all cases: 10 µM unless noted
SK-MEL-2 melanoma = test system: SK-MEL-2 melanoma
SN12C renal = test system: SN12C renal
UO-31 renal = test system: UO-31 renal
TK-10 renal = test system: TK-10 renal
ACHN renal = test system: ACHN renal
CAKI-1 renal = test system: CAKI-1 renal
A498 renal = test system: A498 renal
CCRF-CEM leukemia = test system: CCRF-CEM leukemia
MOLT-4 leukemia = test system: MOLT-4 leukemia
SR leukemia = test system: SR leukemia
RPMI-8226 leukemia = test system: RPMI-8226 leukemia
OVCAR-8 ovarian = test system: OVCAR-8 ovarian
OVCAR-5 ovarian = test system: OVCAR-5 ovarian
OVCAR-4 ovarian = test system: OVCAR-4 ovarian
SK-OV-3 ovarian = test system: SK-OV-3 ovarian
IGROV1 ovarian = test system: IGROV1 ovarian
OVCAR-3 ovarian = test system: OVCAR-3 ovarian
HS 578T breast = test system: HS 578T breast
NCI/ADR-RES ovarian = test system: NCI/ADR-RES ovarian
EKVX NSCLC = test system: EKVX NSCLC

Measured: growth

O=C1Nc2ccccc2/C1=C/C(=N/c1nnc(-c2ccc(Cl)cc2)s1)c1ccccc1
inactive: SK-MEL-2 melanoma 97.2% | SN12C renal 35.5% | CAKI-1 renal 15% | A498 renal 104% | OVCAR-8 ovarian 10.4% | OVCAR-5 ovarian 72.6% | OVCAR-4 ovarian 57.3% | SK-OV-3 ovarian 75.9% | IGROV1 ovarian 21% | HS 578T breast 80.1% | NCI/ADR-RES ovarian 41%
active: UO-31 renal -69.2% | TK-10 renal -36.4% | ACHN renal -71.4% | CCRF-CEM leukemia -42.7% | MOLT-4 leukemia -26.4% | SR leukemia -27.6% | RPMI-8226 leukemia -14.4% | OVCAR-3 ovarian -70.1%

CCCCN(CC)CCCCCCCCCCN1CCCc2cc(OC)ccc21
active: CAKI-1 renal 6.91% | CCRF-CEM leukemia 7.28% | MOLT-4 leukemia -19.6% | SR leukemia -31.7% | RPMI-8226 leukemia -18.4%
inactive: SK-MEL-2 melanoma 92.8% | EKVX NSCLC 34.5% | UO-31 renal 24.4% | TK-10 renal 87.8% | A498 renal 75.9% | OVCAR-8 ovarian 87.5% | OVCAR-5 ovarian 78.8% | OVCAR-4 ovarian 101% | SK-OV-3 ovarian 88.9% | OVCAR-3 ovarian 13.6% | NCI/ADR-RES ovarian 25.9%

COc1nc2c(cc1S(=O)(=O)c1ccccc1)CCc1c-2cnn1Cc1ccccc1
inactive: SK-MEL-2 melanoma 74.3% | EKVX NSCLC 36.1% | UO-31 renal 39.4% | TK-10 renal 61% | ACHN renal 71.7% | A498 renal 17.6% | CCRF-CEM leukemia 68.7% | MOLT-4 leukemia 44.9% | SR leukemia 26.2% | RPMI-8226 leukemia 32.8% | OVCAR-8 ovarian 54% | OVCAR-5 ovarian 93.6% | OVCAR-4 ovarian 35.2% | SK-OV-3 ovarian 58% | IGROV1 ovarian 80.5% | OVCAR-3 ovarian 64.5% | HS 578T breast 79.9% | NCI/ADR-RES ovarian 48.2%

CCCN(CCC)CN(CCC)CCC
inactive: SK-MEL-2 melanoma 108% | EKVX NSCLC 98.8% | UO-31 renal 84.8% | TK-10 renal 106% | ACHN renal 102% | CAKI-1 renal 96.3% | A498 renal 91.8% | MOLT-4 leukemia 97.1% | SR leukemia 101% | RPMI-8226 leukemia 99.9% | OVCAR-8 ovarian 105% | OVCAR-5 ovarian 102% | OVCAR-4 ovarian 117% | SK-OV-3 ovarian 102% | IGROV1 ovarian 111% | OVCAR-3 ovarian 92.1% | HS 578T breast 98.8% | NCI/ADR-RES ovarian 105%

O=C(N/N=C/c1ccc(O)cc1O)c1cccnc1
active: CCRF-CEM leukemia 5.78% | MOLT-4 leukemia 3.3% | SR leukemia -6.2% | OVCAR-8 ovarian -8.42%
inactive: SK-MEL-2 melanoma 55.6% | SN12C renal 57.2% | UO-31 renal 22.2% | TK-10 renal 39.4% | ACHN renal 30.1% | CAKI-1 renal 13.4% | A498 renal 92% | RPMI-8226 leukemia 44.6% | OVCAR-5 ovarian 77.6% | OVCAR-4 ovarian 32.6% | SK-OV-3 ovarian 46.8% | IGROV1 ovarian 44.3% | OVCAR-3 ovarian 19.8% | HS 578T breast 71.6% | NCI/ADR-RES ovarian 19.1%

O=C1OC2C(I)C3CC2C1C3c1ccccc1 (stereo not given)
inactive: SK-MEL-2 melanoma 128% | EKVX NSCLC 129% | UO-31 renal 95.8% | TK-10 renal 145% | ACHN renal 102% | A498 renal 114% | CCRF-CEM leukemia 110% | MOLT-4 leukemia 102% | SR leukemia 86.8% | RPMI-8226 leukemia 106% | OVCAR-8 ovarian 112% | OVCAR-5 ovarian 93% | OVCAR-4 ovarian 96.3% | SK-OV-3 ovarian 116% | IGROV1 ovarian 111% | OVCAR-3 ovarian 120% | HS 578T breast 143% | NCI/ADR-RES ovarian 101%

COc1ccc(-c2cc(/C=C3\C(=O)Nc4ccc(Cl)cc43)[nH]n2)cc1
inactive: SK-MEL-2 melanoma 51.2% | SN12C renal 63.1% | UO-31 renal 64.4% | TK-10 renal 86.9% | ACHN renal 56.7% | CAKI-1 renal 65.8% | A498 renal 65.7% | CCRF-CEM leukemia 35.5% | MOLT-4 leukemia 25.1% | SR leukemia 10.6% | RPMI-8226 leukemia 61.6% | OVCAR-8 ovarian 67.5% | OVCAR-5 ovarian 92.5% | OVCAR-4 ovarian 101% | SK-OV-3 ovarian 60% | IGROV1 ovarian 17.7% | OVCAR-3 ovarian 31.6% | HS 578T breast 68.6% | NCI/ADR-RES ovarian 34.2%

CN1/C(=C\C=C\C2=[N+](C)c3ccccc3C2(C)C)C(C)(C)c2ccccc21
active: SK-MEL-2 melanoma -56.6% | UO-31 renal 8.16% | TK-10 renal 5.75% | ACHN renal 1.47% | A498 renal 1.83% | CCRF-CEM leukemia 7.62% | MOLT-4 leukemia -12.6% | SR leukemia -32.8% | RPMI-8226 leukemia -8.69% | OVCAR-8 ovarian 1.34% | SK-OV-3 ovarian -2.66% | IGROV1 ovarian 2.4% | OVCAR-3 ovarian 2.1%
inactive: EKVX NSCLC 13.3% | CAKI-1 renal 23% | OVCAR-5 ovarian 20.9% | OVCAR-4 ovarian 10.5% | HS 578T breast 23.4% | NCI/ADR-RES ovarian 14.3%

C=CC[N+]1(CCO)CCN=C1CCCCCCCCCCCCC (stereo not given)
active: SK-MEL-2 melanoma -64.2% | EKVX NSCLC -29.4% | UO-31 renal -60.7% | TK-10 renal -87% | ACHN renal -91.9% | CAKI-1 renal -47.7% | CCRF-CEM leukemia -40.6% | MOLT-4 leukemia -42.6% | SR leukemia -39.7% | RPMI-8226 leukemia -39.5% | OVCAR-8 ovarian -74.3% | OVCAR-5 ovarian -94.9% | OVCAR-4 ovarian -25.9% | SK-OV-3 ovarian -48.6% | IGROV1 ovarian -82% | OVCAR-3 ovarian -84.4% | HS 578T breast -36.5% | NCI/ADR-RES ovarian -62%
inactive: A498 renal 82.6%

COc1cc(-c2cc(-c3nc4ccc(Cl)cc4[nH]3)[nH]n2)cc(OC)c1OC
active: CCRF-CEM leukemia 7.12% | MOLT-4 leukemia 4.79% | RPMI-8226 leukemia 9.58% | OVCAR-8 ovarian 3.73%
inactive: SK-MEL-2 melanoma 55.8% | SN12C renal 68.3% | UO-31 renal 20.6% | TK-10 renal 67.1% | ACHN renal 51.9% | CAKI-1 renal 35.1% | A498 renal 39.2% | SR leukemia 41.9% | OVCAR-5 ovarian 97.3% | OVCAR-4 ovarian 32.2% | SK-OV-3 ovarian 61.7% | IGROV1 ovarian 44.3% | OVCAR-3 ovarian 57.8% | HS 578T breast 84.2% | NCI/ADR-RES ovarian 20%

O=C(O)c1cccnc1Br
inactive: SK-MEL-2 melanoma 99.6% | EKVX NSCLC 107% | UO-31 renal 73.5% | TK-10 renal 113% | ACHN renal 99.6% | CAKI-1 renal 94.1% | A498 renal 104% | CCRF-CEM leukemia 121% | MOLT-4 leukemia 103% | SR leukemia 89.4% | RPMI-8226 leukemia 112% | OVCAR-8 ovarian 106% | OVCAR-5 ovarian 101% | OVCAR-4 ovarian 102% | SK-OV-3 ovarian 94.4% | IGROV1 ovarian 98.1% | OVCAR-3 ovarian 104% | HS 578T breast 110% | NCI/ADR-RES ovarian 99.3%

COc1nc2c(cc1S(=O)(=O)c1ccccc1)CCc1c-2cnn1-c1ccc(Cl)cc1
inactive: SK-MEL-2 melanoma 97.2% | EKVX NSCLC 90.4% | UO-31 renal 99.3% | TK-10 renal 110% | ACHN renal 102% | CAKI-1 renal 90.8% | A498 renal 82.4% | CCRF-CEM leukemia 84.2% | MOLT-4 leukemia 86.3% | SR leukemia 80.7% | RPMI-8226 leukemia 93.3% | OVCAR-8 ovarian 104% | OVCAR-5 ovarian 85.5% | OVCAR-4 ovarian 90.4% | SK-OV-3 ovarian 95.5% | IGROV1 ovarian 100% | OVCAR-3 ovarian 111% | HS 578T breast 82% | NCI/ADR-RES ovarian 89.9%

O=[N+]([O-])c1c(F)cccc1Nc1cccc(F)c1
inactive: SK-MEL-2 melanoma 103% | EKVX NSCLC 103% | UO-31 renal 78.3% | TK-10 renal 113% | ACHN renal 101% | CAKI-1 renal 101% | A498 renal 80.8% | MOLT-4 leukemia 93.8% | SR leukemia 102% | OVCAR-8 ovarian 102% | OVCAR-5 ovarian 97.3% | OVCAR-4 ovarian 95.9% | SK-OV-3 ovarian 114% | IGROV1 ovarian 117% | OVCAR-3 ovarian 109% | HS 578T breast 102% | NCI/ADR-RES ovarian 110%

O=[N+]([O-])c1cccc(C2CC(c3ccccc3)=Nc3ccccc3S2)c1 (stereo not given)
active: SR leukemia -40.3%
inactive: SK-MEL-2 melanoma 95.4% | SN12C renal 95.5% | UO-31 renal 59.7% | TK-10 renal 124% | ACHN renal 90.9% | CAKI-1 renal 91.6% | A498 renal 96.3% | CCRF-CEM leukemia 22.6% | MOLT-4 leukemia 64.2% | RPMI-8226 leukemia 16.1% | OVCAR-8 ovarian 61.9% | OVCAR-5 ovarian 109% | OVCAR-4 ovarian 81.7% | SK-OV-3 ovarian 97.7% | IGROV1 ovarian 91.8% | OVCAR-3 ovarian 88% | HS 578T breast 95.9% | NCI/ADR-RES ovarian 98.3%

CCOC(=O)N1CCN(c2nc(Nc3cc(C)[nH]n3)c3ccccc3n2)CC1
active: A498 renal -21.8%
inactive: SK-MEL-2 melanoma 52.4% | SN12C renal 45.8% | UO-31 renal 47.4% | TK-10 renal 40.9% | ACHN renal 50.7% | CAKI-1 renal 20.8% | CCRF-CEM leukemia 40.1% | MOLT-4 leukemia 69.1% | SR leukemia 17.3% | RPMI-8226 leukemia 37.3% | OVCAR-8 ovarian 74% | OVCAR-5 ovarian 55.9% | OVCAR-4 ovarian 49.5% | SK-OV-3 ovarian 47.8% | IGROV1 ovarian 35.6% | OVCAR-3 ovarian 55.3% | HS 578T breast 29.6% | NCI/ADR-RES ovarian 55.4%

COc1ccc(C(=O)COc2ccc(/C=C3\Oc4ccc(Cl)cc4C3=O)cc2)cc1
active: MOLT-4 leukemia -17.8% | SR leukemia -22.4%
inactive: SK-MEL-2 melanoma 71.1% | EKVX NSCLC 86.8% | SN12C renal 103% | ACHN renal 109% | CAKI-1 renal 98.1% | A498 renal 109% | CCRF-CEM leukemia 122% | RPMI-8226 leukemia 181% | OVCAR-8 ovarian 76.6% | OVCAR-5 ovarian 103% | OVCAR-4 ovarian 86.3% | SK-OV-3 ovarian 98.7% | IGROV1 ovarian 32.9% | OVCAR-3 ovarian 113% | HS 578T breast 91.8% | NCI/ADR-RES ovarian 88.6%
